We go through 15 compounds from ChEMBL document CHEMBL1961873, “Compounds: GSK PKIS; Assays: Nanosyn kinase panel” (2012).

For test [1], the target named is Ribosomal protein S6 kinase alpha-6 (Homo sapiens) (UniProt Q9UK32). The settings on record: at 1 µM.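 Also: each value is a mean inhibition of RSK4 from a GSK PKIS panel screen.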
Test [2] concerns the target T1, Serine/threonine-protein kinase Sgk1 (Homo sapiens) (UniProt O00141).
T1 sequence (whole entry): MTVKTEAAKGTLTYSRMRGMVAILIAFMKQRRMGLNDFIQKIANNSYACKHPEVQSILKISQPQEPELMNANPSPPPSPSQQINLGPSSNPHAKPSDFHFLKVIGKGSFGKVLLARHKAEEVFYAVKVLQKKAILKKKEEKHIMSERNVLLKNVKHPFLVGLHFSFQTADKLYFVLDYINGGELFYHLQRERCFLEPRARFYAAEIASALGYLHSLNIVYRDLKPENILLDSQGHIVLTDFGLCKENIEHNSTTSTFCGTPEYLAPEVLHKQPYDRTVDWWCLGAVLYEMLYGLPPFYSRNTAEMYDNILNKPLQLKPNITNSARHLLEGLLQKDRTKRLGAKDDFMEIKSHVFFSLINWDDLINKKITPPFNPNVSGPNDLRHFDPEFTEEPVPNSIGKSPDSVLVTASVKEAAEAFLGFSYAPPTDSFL
Particulars: at 0.1 µM.

In test [3] the target is T1, Serine/threonine-protein kinase Sgk1 (Homo sapiens). The settings on record: at 1 µM.
In test [4] the target is T2, Serine/threonine-protein kinase Sgk2 (Homo sapiens) (UniProt Q9HBY8).
T2 sequence (whole entry): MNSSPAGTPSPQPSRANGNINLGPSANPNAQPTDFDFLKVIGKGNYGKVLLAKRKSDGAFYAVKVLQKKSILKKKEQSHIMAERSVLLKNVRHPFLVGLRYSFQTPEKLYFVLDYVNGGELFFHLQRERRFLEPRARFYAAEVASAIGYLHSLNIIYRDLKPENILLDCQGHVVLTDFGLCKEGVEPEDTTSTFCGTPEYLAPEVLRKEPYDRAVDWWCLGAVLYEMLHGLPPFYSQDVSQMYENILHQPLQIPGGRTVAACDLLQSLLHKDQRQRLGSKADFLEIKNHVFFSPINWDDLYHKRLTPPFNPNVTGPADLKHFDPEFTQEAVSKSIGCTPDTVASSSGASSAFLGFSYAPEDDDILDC
The settings on record: at 0.1 µM.

The target in test [5] is T2, Serine/threonine-protein kinase Sgk2 (Homo sapiens). Particulars: at 1 µM.
In test [6] the target is T3, Serine/threonine-protein kinase Sgk3 (Homo sapiens) (UniProt Q96BR1).
T3 sequence (whole entry): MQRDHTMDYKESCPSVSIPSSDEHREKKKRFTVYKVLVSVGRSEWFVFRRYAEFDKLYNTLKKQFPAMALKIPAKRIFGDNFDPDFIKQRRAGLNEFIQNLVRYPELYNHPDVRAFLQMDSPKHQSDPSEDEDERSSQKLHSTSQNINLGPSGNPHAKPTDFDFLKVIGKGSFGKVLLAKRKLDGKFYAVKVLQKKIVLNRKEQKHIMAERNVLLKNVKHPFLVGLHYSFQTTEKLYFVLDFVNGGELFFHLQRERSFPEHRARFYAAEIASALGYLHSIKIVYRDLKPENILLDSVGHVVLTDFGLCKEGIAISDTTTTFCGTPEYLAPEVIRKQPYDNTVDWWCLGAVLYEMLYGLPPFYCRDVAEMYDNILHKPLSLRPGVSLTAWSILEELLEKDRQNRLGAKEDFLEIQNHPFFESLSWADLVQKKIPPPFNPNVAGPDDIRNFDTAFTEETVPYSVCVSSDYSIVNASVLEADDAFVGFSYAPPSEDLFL
The settings on record: at 0.1 µM.

In test [7] the target is T3, Serine/threonine-protein kinase Sgk3 (Homo sapiens). Particulars: at 1 µM.
The target of test [8] is 5'-AMP-activated protein kinase catalytic subunit alpha-1 (Homo sapiens) (UniProt Q13131). The settings on record: at 0.1 µM.
Chain of 5'-AMP-activated protein kinase catalytic subunit alpha-1 (Homo sapiens) (Q13131 whole entry, looked up): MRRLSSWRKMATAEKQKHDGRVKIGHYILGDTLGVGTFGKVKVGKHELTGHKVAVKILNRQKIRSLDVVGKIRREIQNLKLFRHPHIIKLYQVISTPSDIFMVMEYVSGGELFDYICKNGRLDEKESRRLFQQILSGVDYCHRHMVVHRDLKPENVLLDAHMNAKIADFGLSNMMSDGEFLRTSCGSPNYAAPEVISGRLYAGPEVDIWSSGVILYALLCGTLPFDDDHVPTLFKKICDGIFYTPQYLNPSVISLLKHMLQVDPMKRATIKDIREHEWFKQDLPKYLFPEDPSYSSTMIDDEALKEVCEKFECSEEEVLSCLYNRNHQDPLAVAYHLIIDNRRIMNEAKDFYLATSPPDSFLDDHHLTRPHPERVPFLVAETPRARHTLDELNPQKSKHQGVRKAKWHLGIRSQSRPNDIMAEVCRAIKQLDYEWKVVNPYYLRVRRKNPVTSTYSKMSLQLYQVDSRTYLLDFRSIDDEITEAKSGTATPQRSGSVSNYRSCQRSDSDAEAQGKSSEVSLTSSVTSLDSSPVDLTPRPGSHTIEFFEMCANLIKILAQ
The target is the same in test [9]. The settings on record: at 1 µM.
The target in test [10] is 5'-AMP-activated protein kinase catalytic subunit alpha-2 (Homo sapiens) (UniProt P54646). The settings on record: at 0.1 µM.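 Also: mean inhibition measured on the AMPK complex of alpha2, beta1 and gamma1 subunits.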
Chain of 5'-AMP-activated protein kinase catalytic subunit alpha-2 (Homo sapiens) (P54646 whole entry, looked up): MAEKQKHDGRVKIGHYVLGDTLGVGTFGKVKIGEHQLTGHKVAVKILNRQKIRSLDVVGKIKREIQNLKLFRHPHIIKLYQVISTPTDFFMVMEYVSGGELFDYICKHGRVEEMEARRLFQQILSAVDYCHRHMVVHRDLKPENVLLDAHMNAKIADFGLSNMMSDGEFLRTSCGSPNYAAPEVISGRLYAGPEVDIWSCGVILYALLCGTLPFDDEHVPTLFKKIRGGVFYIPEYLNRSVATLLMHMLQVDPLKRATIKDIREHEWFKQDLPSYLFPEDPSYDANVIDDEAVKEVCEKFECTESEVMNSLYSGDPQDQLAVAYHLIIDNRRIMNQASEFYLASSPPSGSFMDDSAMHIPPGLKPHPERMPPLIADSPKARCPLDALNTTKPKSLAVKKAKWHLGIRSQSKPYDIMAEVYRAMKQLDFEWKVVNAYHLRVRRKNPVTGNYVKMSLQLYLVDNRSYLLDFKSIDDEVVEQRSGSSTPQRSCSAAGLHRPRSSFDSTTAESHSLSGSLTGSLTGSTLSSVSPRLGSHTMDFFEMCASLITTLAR

Chain of Ribosomal protein S6 kinase alpha-6 (Homo sapiens) (Q9UK32 whole entry): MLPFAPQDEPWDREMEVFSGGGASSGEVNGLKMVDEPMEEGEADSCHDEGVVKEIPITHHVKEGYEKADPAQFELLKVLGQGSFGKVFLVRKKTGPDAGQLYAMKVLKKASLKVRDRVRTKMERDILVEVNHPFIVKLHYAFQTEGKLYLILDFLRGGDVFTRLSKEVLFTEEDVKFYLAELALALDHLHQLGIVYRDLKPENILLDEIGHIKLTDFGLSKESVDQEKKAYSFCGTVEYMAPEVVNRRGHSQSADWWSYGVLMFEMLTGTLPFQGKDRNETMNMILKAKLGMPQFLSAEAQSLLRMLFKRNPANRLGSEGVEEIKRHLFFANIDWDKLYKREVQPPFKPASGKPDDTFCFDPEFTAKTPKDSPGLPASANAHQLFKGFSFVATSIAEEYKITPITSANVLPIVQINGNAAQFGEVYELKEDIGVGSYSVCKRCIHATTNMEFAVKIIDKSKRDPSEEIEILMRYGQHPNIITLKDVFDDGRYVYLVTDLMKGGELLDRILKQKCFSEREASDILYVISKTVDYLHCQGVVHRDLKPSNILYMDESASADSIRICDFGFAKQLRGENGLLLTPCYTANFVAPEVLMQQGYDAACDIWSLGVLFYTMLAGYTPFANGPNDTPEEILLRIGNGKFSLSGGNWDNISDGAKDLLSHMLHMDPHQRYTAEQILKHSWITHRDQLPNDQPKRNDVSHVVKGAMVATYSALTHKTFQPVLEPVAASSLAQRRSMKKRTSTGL

What is called inhibition is the relative decrease from the control value, in per cent. `NS(=O)(=O)c1ccc(N/N=C2\C(=O)Nc3cccc(CCc4ccncc4)c32)cc1`: the inhibition is 7.42% in [1]; 1.76% in [2]; 1.65% in test [3]; 3.09% in test [4]; -0.79% in [5]; -1.13% in [6]. The inhibition was -0.92% in test [7], 4.83% in test [8], 8.26% in test [9] and 3.2% in test [10].
For `O=C(Nc1n[nH]c2nnc(-c3cccnc3)cc12)C1CC1`, the inhibition in test [1] was 0.26%; in test [2], 0.71%; in [3], -0.17%; in [4], -0.62%; in test [5], 3.04%; in test [6], -2.68%. Moreover, the inhibition in test [7] is -0.26%; in test [8], -0.35%; in test [9], 0.39%; in test [10], 0.65%.
As to `COc1ccc(Nc2ncc(-c3ccccc3)o2)cc1OC`, the inhibition in [1] was 3.67%; in test [2], 1.25%; in test [3] it was 9.75%; in test [4], 1.33%; in [5] it was -0.37%; in [6], 0.7%. The inhibition was -1.61% in test [7], 0.83% in test [8], 5.29% in test [9] and -0.43% in [10].
Take `Cc1cc(O)cc(C)c1/C=C/c1cncc(C(N)=O)c1`: the inhibition came out at 1.18% in test [1]; 1.6% in test [2]; 2.14% in [3]; 3.61% in [4]; 3.1% in test [5]; 1.2% in test [6]. Moreover, the inhibition in test [7] stood at 1.31%; in test [8], 1.98%; in [9], 1.85%; in [10], 2.5%.
With `COc1cccc(-n2ncc3c(N/N=C/c4ccc(C(=O)NCCN(C)C)cc4)ncnc32)c1`, the inhibition stood at 6.67% in test [1]; 8.85% in [2]; 47.9% in test [3]; 6.05% in test [4]; 40.1% in test [5]; 3.22% in test [6]. Also, the inhibition in test [7] was determined as 3.92%; in test [8], 3.69%; in [9] it was 12.3%; in test [10], 2.3%.
For `COc1cc(Nc2ncc(-c3ccccc3)o2)cc(OC)c1`, the inhibition in [1] is 2.83%; in test [2], 3.1%; in test [3], 4.7%; in test [4], 3.93%; in test [5], 4.37%; in [6], 3.26%. Further, the inhibition turned out to be 3% in test [7], 2.43% in test [8], 5.67% in [9] and 2.86% in test [10].
Take `CS(=O)(=O)CCNCc1ccc(-c2ccc3ncnc(Nc4ccc(OCc5ccccc5)cc4)c3c2)o1`: the inhibition in [1] worked out at 1.11%; in [2], 5.01%; in test [3] it was 2.28%; in [4], 2.02%; in test [5], 1.93%; in [6] it was 3.54%. The inhibition in [7] worked out at 1.87%; in [8] it was 2.94%; in [9], 3.44%; in test [10] it was 2.07%.
Consider `CNC(=O)c1sc(-n2cnc3cc(OC)c(OC)cc32)cc1OCc1ccccc1C(F)(F)F`, for which the inhibition in test [1] stood at 1.47%; in [2], 2.16%; in [3], 1.23%; in test [4], 0.8%; in test [5], 2.63%; in test [6], 3.8%. The inhibition came out at 1.89% in test [7], 3.22% in test [8], 4.14% in test [9] and 0.14% in [10].
Turning to `CS(=O)(=O)Nc1ccc(-c2cc(-c3ccccc3)cc(C(N)=O)c2N)cc1`, the inhibition in test [1] is 0.06%; in [2], 0.87%; in test [3], 2.29%; in [4] it was 9.08%; in test [5], 0.51%; in test [6], 0.13%. Moreover, the inhibition in test [7] was 2.54%; in test [8], 0.7%; in test [9] it was 1.42%; in [10], 5.24%.
As to `COC(=O)Nc1nc2ccc(Oc3ccc(NC(=O)Nc4cc(C(F)(F)F)ccc4F)cc3)cc2s1`, the inhibition in test [1] is 1.65%; in [2] it was 0.33%; in test [3], 0.95%; in test [4], -4.85%; in test [5] it was 0.53%; in test [6] it was 1.37%. Also, the inhibition in test [7] was 1.57%; in test [8], -0.71%; in test [9], 0.03%; in test [10], 0.72%.
Take `CN(c1ccc(NC(=O)NCCN2CCOCC2)cc1)c1ccnc(Nc2ccc(CS(C)(=O)=O)cc2)n1`: the inhibition in [1] worked out at 2.33%; in test [2], 2.3%; in test [3], 5%; in [4] it was 1.89%; in [5], 3.1%; in test [6], 4.46%. Also, the inhibition in test [7] came to 2.63%; in [8], 3.65%; in test [9], 4.22%; in [10], 0.93%.
For `c1cnn2ncc(-c3ccnc(NCCCN4CCOCC4)n3)c2c1`, the inhibition in test [1] was 0.49%; in [2], 1.8%; in test [3] it was 3.79%; in test [4], 0.34%; in test [5], 5.05%; in [6] it was 5.66%. For the same compound, the inhibition in test [7] came out at 8.34%; in [8], 2.28%; in test [9], 2.5%; in [10] it was 3.24%.
For the compound `COc1cc(N2CCN(C(C)C)CC2)ccc1Nc1nc(Nc2cccc(F)c2C(=O)O)c2cc[nH]c2n1`, the inhibition in [1] came out at 13%; in test [2] it was 0.41%; in [3], 5.92%; in [4] it was 0.2%; in test [5] it was 3.35%; in test [6] it was 3.6%. Besides, the inhibition in test [7] turned out to be 4.41%; in test [8], 3.98%; in test [9] it was 5.67%; in test [10], 0.48%.
Consider `COC(=O)Nc1nc2cc(Oc3ccc(NC(=O)Nc4ccccc4)cc3)ccc2[nH]1`, for which the inhibition in test [1] came to 0.36%; in test [2], 2.77%; in test [3], 5.31%; in test [4], 0.16%; in test [5], 3.69%; in test [6] it was 3.38%. In addition, the inhibition came out at 5.17% in test [7], 2.62% in [8], 2.79% in test [9] and 0.01% in [10].
Turning to `NS(=O)(=O)c1cccc(N/C=C2\C(=O)Nc3ccccc32)c1`, the inhibition in [1] came out at 22.4%; in test [2], 6.58%; in [3], 26.9%; in test [4], 4.31%; in [5], 11.5%; in test [6], 6%. Also, the inhibition in test [7] was found to be 5.21%; in test [8], 3.31%; in [9] it was 12%; in [10], 4.65%.
